Screening results deposited in PubChem by National Center for Advancing Translational Sciences (NCATS).
TDP-43 yeast inh – rescues yeast growth from TDP-43 toxicity | TDP-43 expressing yeast growth rescue, BacTiter-Glo, 24 h | Potency, µM (series often up to 46.1 µM), usual class: activators | hit rate 1.8% among 410,000; also: nearly all actives have a fitted effect of over 50% in size
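Luminescence from BacTiter-Glo reports growth of TDP-43-expressing yeast after 24 hr at 30 deg C with compound. Cells were raffinose-pregrown to mid-log, then seeded in galactose medium at OD600=0.02.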
FUS yeast rescue – suppressors of FUS proteinopathy in yeast | S. cerevisiae FUS-expressing, growth rescue, OD600, 24 h | Potency, µM (series often up to 76.6 µM), actives largely listed as activators | hit rate 0.24% among 390,000 | AID 1347120; also: nearly all actives have a fitted effect of over 55% in size
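Yeast expressing FUS under galactose induction, OD 0.005 in 2% galactose medium; compounds in a dilution series, 24 h at 30C. Growth rescue by absorbance at 600 nm; CP55940 positive control, DMSO negative.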
aSyn yeast inh – inhibitors of alpha-synuclein toxicity in yeast. Yeast expressing alpha-synuclein, growth rescue, BacTiter-Glo, 24 h. Potency, µM (highest dose often 46.1 µM), most hits filed as activators. hit rate 0.14% among 370,000. AID 652106; also: nearly all actives have a fitted effect of over 65% in size
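Readout is rescue of growth in alpha-synuclein-expressing yeast, so inhibitors of toxicity appear as activators. Growth after 24 hr at 30 deg C in galactose medium is quantified by luminescence.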
Abeta yeast res – A-beta toxicity reversal in yeast | yeast expressing A-beta42, growth rescue, OD600, 48 h; response scale: 0% DMSO, 100% iron-clioquinol control | Potency, µM (titrated, usually from 46.1 µM), most hits filed as activators | hit rate 0.063% among 410,000; also: nearly all actives have a fitted effect of over 55% in size
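Yeast A-beta toxicity model in growth medium with pinned compounds, 48 h at 30 C; growth read as absorbance at 600 nm. Normalized to FeCl3/clioquinol equimolar mix (positive) and DMSO (negative).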
A number is an active result; n = inactive; u = inconclusive; x = no result shown. An excerpt weighted towards active compounds, which were near 2.1% of everything screened. Calls follow the shape of the dose curve; as a rule, active = well fitted curve in the direction sought with a large enough effect; inconclusive = small, poorly fitted or top-dose-only effect, or another doubt; inactive = no such curve, though single readings can be large; an effect the other way counts as inactive or inconclusive.

SMILES | TDP-43 yeast inh | FUS yeast rescue | aSyn yeast inh | Abeta yeast res
C[C@H]1CCCN1c1cccc2c1S(=O)(=O)N(C1CC1)CCCO2 | x | n | x | x
CC(=O)Nc1ccc(NC(=O)c2ccc(-c3c(C)noc3C)c3ccoc23)cc1 | n | n | n | n
C/C=C/c1cc(OC)c2c(c1)[C@H](C)[C@@H](c1ccc(O)c(OC)c1)O2 | n | n | 7.9µM | n
CC(=O)c1ccc(OCc2cc(C(=O)N(C)C3CCOC3)no2)cc1 (stereo not drawn) | n | n | n | n
O=C(c1cc2ccc3cccnc3c2[nH]1)N1CCN(c2cccc(Cl)c2)CC1 | 13µM | u | x | n
CCOc1ccc(CCNC(=O)c2c(C)oc3ncn(CC(C)C)c(=O)c23)cc1 | 20µM | n | x | n
O=C1c2[nH]nc(-c3ccccc3O)c2C(c2ccc(F)cc2)N1Cc1ccco1 (stereo not drawn) | n | 44.7µM | n | n
O=C(Nc1ccc(Br)c(C(F)(F)F)c1)c1ccccc1 | 8.91µM | x | n | n
Cc1nc(Cl)sc1C(=O)Nc1cccc(C(F)(F)F)c1 | n | n | n | n
C[C@@]12CCC=C[C@H]1[C@H](c1ccccc1Br)N(Cc1ccccc1)C2=O | 35µM | u | n | n
COc1ccc(C2Nc3cccc(O)c3C(=O)N2Cc2ccccc2)cc1COc1ccc(NC(C)=O)cc1 (stereo not drawn) | x | 11µM | x | n
Cc1cc(OCc2cc(C(=O)N(C)Cc3nonc3C)no2)cc(C)c1Cl | u | n | n | 14µM
Cc1ccc(N(Cc2cccs2)C(=O)c2ccccc2Cl)cc1 | n | n | x | n
Cc1ccc(C(=O)C(OC(=O)CNC(=O)COc2ccccc2C)c2ccccc2)cc1 (stereo not drawn) | x | x | n | x
O=C(Nc1nnc(C2CC2)o1)c1ccc(S(=O)(=O)N2CCc3ccccc3C2)cc1 | 15.8µM | n | 17.8µM | n
COc1ccc(C2=NN3C(=O)c4c(ccc(OC)c4OC)C3C2)cc1 (stereo not drawn) | n | n | n | n
COC(=O)[C@H](C)NC(=O)[C@H](CC(C)C)NC(=O)OC(C)(C)C | x | n | x | x
COc1ccc(-c2cc(C#N)nc(Cl)n2)cc1 | 3.98µM | n | n | n
O=C1c2ccccc2S(=O)(=O)c2cc(C(=O)N3CCN(c4ccccc4)CC3)ccc21 | 17.8µM | n | n | n
C/C=C/C1=CC(=O)C[C@H](c2ccc3c(c2)OCO3)C1 | 11µM | n | n | n
O=C1c2ccccc2C(=O)c2c1oc(C(F)(F)F)c2C(=O)c1ccccc1 | 3.55µM | x | n | n
Cc1nc(S(=O)(=O)c2cccc(Cl)c2)nc2c1CCC2 | 14.1µM | x | u | n
O=C(CS(=O)(=O)c1ccccc1)Nc1nc(-c2ccc(F)cc2)cs1 | u | n | n | n
Cc1ccc(C)c2sc(N3CCN(C(=O)C(C)(C)C)CC3)nc12 | 35µM | n | x | n
Cc1ccc2nc(-c3ccccc3Cl)cc(C(=O)Nc3cc(C)on3)c2c1 | 18µM | n | n | n
SMILES | TDP-43 yeast inh | FUS yeast rescue | aSyn yeast inh | Abeta yeast res
CC(C)C[C@H](NC1(C(=O)NC2CCCCC2)CCCCC1)C(=O)NCCc1c[nH]c2ccccc12 | x | n | x | x
CN(C)S(=O)(=O)Oc1ccsc1C(=O)Nc1cccc(Cl)c1 | 12.6µM | n | n | n
CCn1c(NC(=O)c2ccccc2)nc2ccccc21 | u | n | n | n
O=C(CSc1ccc2nnc(-c3cccs3)n2n1)N1CCCC1 | n | n | n | n
CCOC(=O)c1ccc(-n2c(CCC(=O)O)ccc2-c2cccs2)cc1 | n | n | 20µM | n
Cc1ccc(CNC(=O)c2ccc(CSCc3cccc(C)c3)o2)cc1 | 35.5µM | n | u | n
Cc1csc(NC(=O)C(C)Oc2ccc(Br)cc2)n1 (stereo not drawn) | 35.5µM | n | n | n
CC(C)CC(=O)Nc1ccccc1N1CCCC1 | n | x | n | n
CC(=O)Nc1ccc(/C=C/c2ccnc3ccccc23)cc1[N+](=O)[O-] | x | x | n | x
COC(=O)[C@H]1C[C@]2(C(/C=C(\C)CCC=C(C)C)S(=O)(=O)c3ccccc3)c3ccccc3N[C@H]2N1 (stereo partly drawn) | x | n | x | x
CCCC(C)NC(=O)c1ccc(OCc2ccc(Cl)cc2)c(OC)c1 (stereo not drawn) | 22µM | n | n | n
Cn1c(=O)c2cc(S(=O)(=O)N3CCN(Cc4ccccc4)CC3)ccc2n(C)c1=O | x | n | x | x
O=C(NC(=S)Nc1cccc([N+](=O)[O-])c1)C1CCCC1 | 13µM | n | n | u
N#CC[n+]1cccc(Br)c1 | x | x | n | x
COc1cc(Nc2nc(SCc3ccccc3Cl)nc3ccccc23)cc(OC)c1 | 20µM | u | x | n
CCOC(=O)C1=C(c2ccccc2)NC(=S)NC1c1ccc(C)c([N+](=O)[O-])c1 (stereo not drawn) | n | x | n | n
CCOc1cc(C2Sc3ccccc3NC3=C2C(=O)c2ccccc23)ccc1O (stereo not drawn) | 11µM | u | x | n
COc1ccccc1NC(=O)CSc1nnc(-c2cccc(Cl)c2)o1 | 17.8µM | n | x | n
CCOC(=O)C1=CCN(S(=O)(=O)c2ccccc2F)C1c1ccc(C)cc1 (stereo not drawn) | n | n | n | n
CC(=O)c1ccc(N2CCN(C(=O)/C=C/c3ccc4ccccc4n3)CC2)cc1 | u | n | 10µM | n
COc1cc2c(NC3CCN(C)CC3)nc(N3CCCCC3)nc2cc1OCCOCCN1CCCC1 | x | x | n | x
CN(C)c1ccc(/C=C/c2cccc3cc4ccccc4nc23)cc1 | x | x | n | x
CCOCC(=O)Nc1nc2ccc(OCC)cc2s1 | n | n | n | n
Cc1noc(/C=C/N(C)C)c1S(=O)(=O)N1CCCC(C(=O)Nc2ccc3c(c2)OCO3)C1 (stereo not drawn) | n | 5.6µM | n | n
COC(=O)/C(=C1/Oc2cc(C)oc(=O)c2S1)C(F)(F)F | 8.91µM | x | n | n
SMILES | TDP-43 yeast inh | FUS yeast rescue | aSyn yeast inh | Abeta yeast res
CCOC(=O)Cc1nc(N2CCCN(C(C)=O)CC2)c2c(C)c(C(=O)OCC)sc2n1 | x | n | x | x
Cc1ccc(Cn2c(-c3ccccc3)nc3ccccc32)cc1 | 25µM | n | x | n
CCOC(=O)c1sc(=S)n(-c2ccc(Cl)cc2)c1C | 25µM | n | n | n
COc1ccc(Cl)cc1NC(=O)COC(=O)Cc1cccs1 | 10µM | n | n | n
CNc1c(N)c(=O)oc2ccccc12 | n | n | n | n
O=C(O)c1cccc(COc2cccc3ccccc23)c1 | 35µM | n | n | n
COC(=O)C[C@@H]1CC[C@H]2[C@@H](COc3ccc(NC(=O)Nc4ccc(C)cc4)cc3C(=O)N2C)O1 | x | n | x | x
